Screens from PubChem.
CSC inhib = cancer stem cell inhibition; cancer stem cell-like cells viability, luminescence; hit rate 1.1% among 300,000; inhibition, % at 7.5 µM; AID 2717; in the data active = inhibition above about 75%; tested in HMLE shEcad cells
697 NFkB inh = inhibitors of the PMA/ionomycin-induced NF-kB reporter in 697 B cells | AID 435022 | hit rate 0.33% among 330,000 | 697 B-cell NF-kB luciferase reporter, 16 h | inhibition, % at 4 µM; in the data active = inhibition above about 35%
Beta apoptosis = blocks beta cell apoptosis; INS-1E cytokine-induced death, ATP luminescence, 48 h; percent of positive-control rescue, neutral wells zero; protection from apoptosis, % (no concentration beside the values); hit rate 0.8% among 300,000; AID 435005;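 active = Every replicate reaches about 75%, or at least half do and their mean reaches it too, limit read from the data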;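 note: 0% = cytokine-treated negative control wells and 100% = positive control rescue; higher means more ATP so stronger rescue from cytokine killing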
Jurkat NFkB inh = inhibitors of the PMA/ionomycin-induced NF-kB reporter in Jurkat cells; PMA/ionomycin-induced NF-kB luciferase reporter, luminescence; inhibition, % at 4 µM; hit rate 0.53% among 330,000; AID 435003; in the data active = inhibition above about 50%
Mdm2-MdmX inh = human Mdm2/MdmX binding inhibition; O15151+Q00987; SaOS-2 split-luciferase Mdm2/MdmX complementation, luminescence; inhibition, % at 8 µM; hit rate 3% among 330,000;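 active = inhibition of at least 50% at 8 µM in the primary screen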
Target sequence (O15151 whole entry, looked up): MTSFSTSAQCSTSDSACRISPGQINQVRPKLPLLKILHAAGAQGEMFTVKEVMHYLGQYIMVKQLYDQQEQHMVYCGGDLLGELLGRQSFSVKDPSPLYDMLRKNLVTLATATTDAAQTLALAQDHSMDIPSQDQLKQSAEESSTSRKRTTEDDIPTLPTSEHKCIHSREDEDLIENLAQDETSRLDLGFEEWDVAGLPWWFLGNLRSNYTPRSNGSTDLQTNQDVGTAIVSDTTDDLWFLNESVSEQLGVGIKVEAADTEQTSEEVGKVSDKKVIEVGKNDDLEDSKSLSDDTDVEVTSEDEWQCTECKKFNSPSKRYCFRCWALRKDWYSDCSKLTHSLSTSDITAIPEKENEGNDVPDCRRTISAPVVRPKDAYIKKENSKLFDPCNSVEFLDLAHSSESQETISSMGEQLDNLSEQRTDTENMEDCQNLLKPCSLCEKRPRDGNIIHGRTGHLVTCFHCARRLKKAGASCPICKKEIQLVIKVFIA
Target sequence (Q00987 whole entry, looked up): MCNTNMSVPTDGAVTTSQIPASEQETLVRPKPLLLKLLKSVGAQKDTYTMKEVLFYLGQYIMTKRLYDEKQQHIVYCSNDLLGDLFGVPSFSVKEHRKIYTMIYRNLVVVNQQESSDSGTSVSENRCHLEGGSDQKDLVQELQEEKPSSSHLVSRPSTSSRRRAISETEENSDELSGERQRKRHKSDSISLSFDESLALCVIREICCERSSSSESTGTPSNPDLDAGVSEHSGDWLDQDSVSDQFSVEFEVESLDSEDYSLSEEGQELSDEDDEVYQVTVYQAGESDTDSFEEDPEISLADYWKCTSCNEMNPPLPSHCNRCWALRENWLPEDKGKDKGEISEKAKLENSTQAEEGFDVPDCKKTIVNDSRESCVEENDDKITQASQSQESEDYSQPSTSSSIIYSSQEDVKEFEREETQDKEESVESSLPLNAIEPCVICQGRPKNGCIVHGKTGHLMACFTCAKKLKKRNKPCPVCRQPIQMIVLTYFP
Gli-Sufu block = Gli-Sufu pathway antagonism. inhibition, % at 5 µM. hit rate 0.74% among 340,000. Sufu-KO-LIGHT fibroblasts, Gli luciferase reporter luminescence;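 active = inhibition above about 55%, limit read from the data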;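 note: 0% = DMSO-treated cells and 100% = wells with medium but no cells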
Gli-Sufu confirm = confirmation of Gli-SUFU pathway antagonists. shares compounds with Gli-Sufu block. Sufu-KO-LIGHT cells, Gli luciferase reporter, luminescence. inhibition, % at 5 µM. hit rate 40% among 2,500. AID 602428;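 active = mean inhibition at 5 µM reaching about 45%, limit read from the data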;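 note: plate controls were DMSO-treated cells for no effect and wells lacking cells for full effect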
SufuKO cytotox = cytotoxicity counter-screen for Gli-SUFU antagonists | AID 651994 | Sufu-KO-LIGHT cells cytotoxicity, ATP luminescence | cytotoxicity, % at 5 µM | shares compounds with Gli-Sufu block | hit rate 32% among 2,500;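 active = mean cytotoxicity at 5 µM above about 25%, limit read from the data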;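 note: cells exposed to compound overnight for roughly 16 to 18 hours; plate controls were DMSO wells with cells for no effect and medium without cells for full effect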
Wnt3a cs = inhibits Wnt3a reporter, counter-screen for Gli-SUFU antagonists; Wnt-LIGHT cells, Wnt3a-driven luciferase reporter, luminescence; AID 651995; shares compounds with Gli-Sufu block; inhibition, % at 6.25 µM; hit rate 20% among 2,500;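 active = mean inhibition above about 25%, limit read from the data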
* marks the source's active call; other numbers are inactive results; . = not tested or not shown. In the library only some 4.5% were active in any assay of this set; here they are far more common.

SMILES	CSC inhib	697 NFkB inh	Beta apoptosis	Jurkat NFkB inh	Mdm2-MdmX inh	Gli-Sufu block	Gli-Sufu confirm	SufuKO cytotox	Wnt3a cs
CC1CCN(C(=O)CSc2n[nH]c(-c3cccs3)n2)CC1	2	15	-5	-10	26	2	.	.	.
COc1ccc(C(=O)c2cc([N+](=O)[O-])ccc2N2CCOCC2)cc1	40	.	13	.	.	53	58*	62*	-15
COc1ccc(NS(=O)(=O)c2ccc(N3CCOCC3)c(N)c2)cc1	26	-25	76*	25	-7	62*	61*	26*	28*
CC(=O)N1c2ccc(S(=O)(=O)N3CCC(C(=O)N4CCCCC4)CC3)cc2CC1C (stereo not given)	-21	-9	10	21	23	55	49*	24	-5
O=C(/C=C/c1cccc(Cl)c1)NCCCN1CCOCC1	-5	-2	-5	9	13	3	.	.	.
Cc1cccc(NC(=S)N2CCC(NC(=O)c3ccco3)CC2)c1	.	7	2	0	-11	-22	.	.	.
CCCn1c(NC(=O)c2ccc([N+](=O)[O-])o2)nc2ccccc21	59	8	.	3	45	10	.	.	.
C[C@@]12C(=O)Nc3ccccc3C(=O)N1[C@H]1c3cc(Cl)ccc3OC[C@@H]1[C@@H]2c1ccccc1	.	11	-2	9	48	-3	.	.	.
S=c1nc(C2CC2)n(-c2ccccc2)[nH]1	8	7	-3	1	4	-15	.	.	.
COc1ccc(S(N)(=O)=O)cc1C(=O)N(C)CC(=O)Nc1ccc(N2CCOCC2)cc1	1	-4	0	1	17	-5	.	.	.
Cc1cccc(-n2ncc3c2CCCC3NC(=O)C2=CC(=O)CC(C)(C)O2)c1C (stereo not given)	-2	-15	.	21	6	58*	21	31*	9
CN(C(=O)COC(=O)c1ccc2c(=O)n3c(nc2c1)CCC3)c1ccccc1	-14	21	0	24	14	-2	.	.	.
O=C(NCc1ccc2c(c1)OCO2)c1ccc(S(=O)(=O)N2CCOCC2)cc1	-1	18	3	3	20	2	.	.	.
Cc1c(NC(=O)CN2CCN(c3ccc(O)cc3)CC2)c(=O)n(-c2ccccc2)n1C	1	8	-3	9	-3	2	.	.	.
CCCCCC(=O)Nc1sc(C)c(C)c1C#N	-14	-19	1	-5	-15	66*	12	2	-37
COc1cccc(/C=C/C(=O)NNC(=O)c2ccncc2)c1OC	8	4	4	-17	14	-11	.	.	.
COc1ccc(-c2c(NC(C)=O)n(C)c3ccccc3c2=O)cc1	-7	8	2	7	-6	100*	11	22	-22
COc1ccc(C(=O)C(CN2CCOCC2)c2ccccc2)cc1F (stereo not given)	.	.	.	.	.	55	17	1	19
CC(C)c1ccc(NC2CCCN(C(=O)c3ccsc3)C2)cc1 (stereo not given)	33	-9	0	9	7	.	.	.	.
Cc1cc(N2CCCC2=O)cc(C)c1S(=O)(=O)NCCOc1ccc(C(C)(C)C)cc1	7	-43	109*	6	21	75*	72*	44*	-2
CC(=O)N1CCOc2ccc(S(=O)(=O)NC(C)c3ccccc3)cc21 (stereo not given)	0	-11	-7	2	2	61*	24	-6	1
CCCc1c(C(=O)OCC)[nH]c2c1C(=O)CCC2	2	-17	-7	-9	-3	-1	.	.	.
COc1ccc(S(=O)(=O)NC2CCCCCC2)cc1C(N)=O	-20	-3	-5	6	26	63*	7	25	-50
CC(=O)NNc1ncnc2c1cnn2-c1ccccc1	-5	3	-2	10	-4	57*	20	31*	-10
CC1=NN(S(=O)(=O)c2ccc(C)cc2)C(=O)c2ccccc2O1	0	14	-7	4	-39	7	.	.	.
SMILES	CSC inhib	697 NFkB inh	Beta apoptosis	Jurkat NFkB inh	Mdm2-MdmX inh	Gli-Sufu block	Gli-Sufu confirm	SufuKO cytotox	Wnt3a cs
CN1/C(=C\C(=O)c2cncc(Br)c2)C(C)(C)c2ccccc21	0	-46	101*	10	28	66*	69*	37*	15
COc1cc(OC)cc(C(=O)N[C@H](C(=O)NC2=NCCS2)C(C)C)c1	-12	10	-2	18	-8	1	.	.	.
Cc1cc(C)nc(CCNC(=O)CC2C(=O)NCCN2Cc2ccccc2)n1 (stereo not given)	1	-7	-1	4	3	52	21	-4	2
CCOCC(=O)Nc1cc([N+](=O)[O-])ccc1C	-11	18	-1	7	26	91*	16	0	7
CCc1nc2ccccc2c(C(=O)OCC(=O)Nc2ccc(S(=O)(=O)N3CCOCC3)cc2)c1C	5	-8	3	-12	23	30	.	.	.
CSCCC(NC(=O)c1ccco1)C(=O)N1CC(C)OC(C)C1 (stereo not given)	-5	13	6	2	14	58*	7	-13	-14
COc1ccc(C2CC(C(F)(F)F)n3nc(C(=O)NCc4c(C)nn(C)c4C)c(Cl)c3N2)cc1 (stereo not given)	-3	-44	16	14	10	61*	50*	42*	-1
CCCNc1nc2c(c(=O)n(C)c(=O)n2C)n1Cc1cccc(C)c1	-11	-9	37	28	26	65*	59*	20	31*
CC(CCc1ccccc1)NC(=O)C(=O)c1c[nH]c2ccccc12 (stereo not given)	-12	3	.	4	5	-12	.	.	.
CCOC(=O)N1CCC(NC(=O)C2CCCN(Cc3nc(-c4cccc(Cl)c4)oc3C)C2)CC1 (stereo not given)	14	-8	78*	18	32	54	60*	34*	-9
CC1CN(C(=O)CCc2cc(C(C)(C)C)c(O)c(C(C)(C)C)c2)CC(C)O1 (stereo not given)	-1	6	23	7	-3	66*	86*	31*	29*
CNS(=O)(=O)c1cccc(C(=O)OCC(=O)c2cc(C)n(CC3CCCO3)c2C)c1 (stereo not given)	.	-96	1	-64	20	51	68*	-3	-10
CC1CCN(Cc2c(C(=O)N3CCc4ccccc4C3)nc3ccc(Cl)cn23)CC1	-7	0	-3	0	-17	51	21	33*	-43
O=[N+]([O-])c1ccc(N2CCc3ccccc3C2)cc1	2	1	.	-17	-7	9	.	.	.
O=C(COc1coc(CN2CCc3ccccc3C2)cc1=O)Nc1cccc([N+](=O)[O-])c1	1	10	.	6	24	-2	.	.	.
Cc1ccc(C2=C(CC(=O)O)C(=O)CC2)cc1	-4	14	.	-9	6	55*	29	19	7
